Drawing on PubChem BioAssay (NCI), this text covers growth for 38 molecules.

Compounds without any hit were thinned out: in the full panel of roughly 83,000, 20% have a hit.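 Method: cells in 96-well plates; compound added at one concentration; 48 h incubation; percent growth measured; values under 10 scored active.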 Values without a mark were called inactive. Calls of active or inactive are those of the source.

In one experiment the test system is RPMI-8226 leukemia. The experiment is described as follows: NCI-60 one-dose screen, 48 h (100 = growth as untreated, 0 = no growth, -100 = all killed). As to conditions: 10 µM unless noted.
Turning to `COc1ccc(C(=O)Nc2cccc(C3CCc4c(cc(OC)c(OC)c4OC)O3)c2)cc1` (configuration not stated), the growth was 23.9%. The same measure, in the same setting: the same measure for `N=C(N)c1ccc(OCCCCCCCCCCOc2ccc(C(=N)N)cc2)cc1`: -59.8% (active); for `COc1cc2nc(-c3ccc(Cl)cc3)cc(OCCCN3CCOCC3)c2cc1OC`: 20.4%.

On to `Brc1ccc2[nH]cc(-c3cncn3CCc3ccccc3)c2c1`, for which the growth is 29.7%.

The test system of a further experiment is OVCAR-8 ovarian. Described as above. Conditions: 10 µM unless noted.
With `N/C(=N\C(N)=N\c1nc2ccccc2s1)c1cccc(Cl)c1`, the growth was 70.8%.

Regarding `CCOC(=O)[C@@H](C)C[C@H](Cc1ccccc1)NC(=O)c1csc([C@@H](C[C@H](C(C)C)N(C)C(=O)[C@@H](NC(=O)[C@H]2C[C@H](O[Si](C)(C)C(C)(C)C)CCN2C)C(C)C)OC(C)=O)n1`, the growth is -2.84% [9.25 µM] (active). Still for that read-out and setting: to `COC(=O)/C=C1\S/C(=N\NC(=O)c2cc3ccc2/C=C\c2ccc(cc2)/C=C\3)N(c2ccccc2)C1=O` belongs 40.7%. Still for that read-out and setting: the same measure for `NNC(=O)c1ccc(-n2nc(-c3ccccc3)c3ccccc32)cc1`: 77%; for `NC(=NCCCOc1ccc(F)cc1)Nc1ccc(I)cc1`: 89.3%. Same read-out and setting: the same measure for `N#CC1C(C#N)C(C(=O)c2ccc(Br)cc2)N2c3ccccc3C=CC12` (configuration not stated): 90.9%. For `CCN1C(=O)/C(=C/C(=O)OC)S/C1=N\NC(=O)c1cc2ccc1/C=C\c1ccc(cc1)/C=C\2`, the growth was 92.6%. On the same count and under the same terms, the same measure for `COc1ccccc1/C=C1\Oc2cc(OCCN3CCCC3)ccc2C1=O`: 91.8%; for `Cc1cc2nc3c4ccc(Br)cc4n(CCN(C)C)c3nc2cc1C`: 21.6%. Still for that read-out and setting: the same measure for `C/C(=N\Nc1cc(C)nc2ccc(Br)cc12)c1ccc([N+](=O)[O-])cc1`: 50.8%.

As for `COc1cc(C2C3CC4CCCC[C@H]4N3[C@@]3(C(=O)Nc4cc(Cl)ccc43)C2C(=O)c2nc3ccccc3[nH]2)cc(OC)c1OC` (some centres not stated), the growth is 70.7%.

Regarding `O=C1OC(Cc2ccccc2)C1c1ccccc1` (configuration not stated), the growth was 100%. The same measure, in the same setting: the same measure for `CC(Oc1ccc(C(=O)O)cc1C(F)(F)F)c1ccc(Oc2ccccc2)cn1` (configuration not stated): 96.6%. Same read-out and setting: to `CC(Sc1nc2ccccc2c(=O)n1CCc1ccc(S(N)(=O)=O)cc1)C(=O)Nc1ccc(Cl)cc1` (configuration not stated) belongs 72.8%; to `CC1=CCC(OC(=O)C(C)(O)CCC(O)(C(=O)OC2(C)C=CC(O)(C(C)C)CC2)C(C)C)(C(C)C)CC1` (configuration not stated), 105%; to `ClC1=C(Br)C(Br)(Br)C(=C(Br)Br)C1(Br)Br`, 85.1%.

As to `C=C1C(=O)O[C@H]2[C@H]1CC/C(CNC(=O)C(C)c1ccc(CC(C)C)cc1)=C\CC[C@@]1(C)O[C@@H]21` (some centres not stated), the growth was -32.5% (active). Still for that read-out and setting: to `CCCCCN1C=C/C(=C\C(=O)N2CCCc3ccccc32)c2ccccc21` belongs 89.3%; to `N#Cc1cc(-c2nc3ccccc3s2)c(=O)n(NS(=O)(=O)c2ccccc2)c1N`, 106%; to `CCCOc1ccc(/C=N/Nc2cc(C)nc3ccc(Cl)cc23)cc1`, -44.6% (active). On the same count and under the same terms, to `Cc1cccc(NC(=O)Nc2ccc(-n3cnc4cc(-c5ccc(O)cc5)ccc43)cc2)c1` belongs 17.6%; to `O=c1c2c(c(=O)n1O)c1c3ccc[nH]c3nc1c1nc3[nH]cccc3c12`, 67.1%. The same measure, in the same setting: the same measure for `O=C(CNCCN1CCOCC1)N1c2cccc3cccc(c23)N(C(=O)CNCCN2CCOCC2)C1c1cn(-c2ccccc2)nc1-c1cccc([N+](=O)[O-])c1`: 88.3%; for `O=Cc1cc2ccccc2nc1Oc1ccc(C(F)(F)F)cc1`: 91%; for `COc1ccc(C(=O)/C=C/c2cc3ccccc3n3nnnc23)cc1`: 109%. On to `CN1CCN(C(=O)[C@]23CCC(C)(C)C[C@H]2C2=CC[C@@H]4[C@@]5(C)C/C(=C/c6cccnc6)C(=O)C(C)(C)[C@@H]5CC[C@@]4(C)[C@]2(C)CC3)CC1`, for which the growth was 54%. Still for that read-out and setting: to `CCN(CC)c1ccc(/C=N/NC(=O)CSc2nc3ccccc3c(=O)n2CCc2ccc(S(N)(=O)=O)cc2)c(O)c1` belongs 8.51% (active); to `CCCCCCNC(=O)Nc1ccc2cc3ccc(NC(=O)NCCCCCC)cc3nc2c1`, -82.7% (active); to `CCNC(=O)Oc1ccc(/C(=C(\C)c2ccccc2)c2ccc(OCCN(CC)CC)cc2)cc1`, 78.3%. On the same count and under the same terms, to `CC/C(=C\c1ccc(OC)cc1)C(=O)c1ccc(OC)cc1` belongs 74%; to `CCc1ccc(CNc2ccc(N3CCOCC3)c(C(=O)O)c2)cc1`, 102%; to `Cc1ccc(NS(=O)(=O)c2ccc(-c3cnc(C4CC4)o3)cc2)cc1C(F)(F)F`, 78.5%. Consider `C/C(=N\NC(=O)CSc1nc2ccccc2c(=O)n1CCc1ccc(S(N)(=O)=O)cc1)c1ccccn1`, for which the growth is 22.8%.

As to `C=C(CBr)[C@@H]1CC[C@]2(COC(C)=O)CC[C@]3(C)[C@H](CC[C@@H]4[C@@]5(C)CCCNC(C)(C)[C@@H]5CC[C@]43C)[C@@H]12`, the growth is 40.4%. On the same count and under the same terms, the same measure for `COc1ccc(C(=O)Nc2cccc(C3CCc4c(cc(OC)c(OC)c4OC)O3)c2)cc1` (configuration not stated): 55.6%; for `N=C(N)c1ccc(OCCCCCCCCCCOc2ccc(C(=N)N)cc2)cc1`: -74.5% (active). Still for that read-out and setting: the same measure for `COc1cc2nc(-c3ccc(Cl)cc3)cc(OCCCN3CCOCC3)c2cc1OC`: 42.7%. On to `Brc1ccc2[nH]cc(-c3cncn3CCc3ccccc3)c2c1`, for which the growth is 66.9%.
